Paper PMC4336329 (PLoS ONE, 2015)
About 14,000 (4.5%) of roughly 310,000 compounds showed an effect of 50% or more. The effect is printed as a negative number. The list comes from a sample in which strong results are over-represented; it also holds similar structures and randomly drawn compounds.

Biological target: human ether-à-go-go-related gene (hERG) potassium channel (human, UniProt Q12809)
Assay: primary screen, population patch clamp on CHO cells stably expressing hERG; higher = less effect of the substance
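Also: peak tail current of the secondary pulse compared with the same well before compound.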

Sequence of human ether-à-go-go-related gene (hERG) potassium channel (Q12809 whole entry, looked up): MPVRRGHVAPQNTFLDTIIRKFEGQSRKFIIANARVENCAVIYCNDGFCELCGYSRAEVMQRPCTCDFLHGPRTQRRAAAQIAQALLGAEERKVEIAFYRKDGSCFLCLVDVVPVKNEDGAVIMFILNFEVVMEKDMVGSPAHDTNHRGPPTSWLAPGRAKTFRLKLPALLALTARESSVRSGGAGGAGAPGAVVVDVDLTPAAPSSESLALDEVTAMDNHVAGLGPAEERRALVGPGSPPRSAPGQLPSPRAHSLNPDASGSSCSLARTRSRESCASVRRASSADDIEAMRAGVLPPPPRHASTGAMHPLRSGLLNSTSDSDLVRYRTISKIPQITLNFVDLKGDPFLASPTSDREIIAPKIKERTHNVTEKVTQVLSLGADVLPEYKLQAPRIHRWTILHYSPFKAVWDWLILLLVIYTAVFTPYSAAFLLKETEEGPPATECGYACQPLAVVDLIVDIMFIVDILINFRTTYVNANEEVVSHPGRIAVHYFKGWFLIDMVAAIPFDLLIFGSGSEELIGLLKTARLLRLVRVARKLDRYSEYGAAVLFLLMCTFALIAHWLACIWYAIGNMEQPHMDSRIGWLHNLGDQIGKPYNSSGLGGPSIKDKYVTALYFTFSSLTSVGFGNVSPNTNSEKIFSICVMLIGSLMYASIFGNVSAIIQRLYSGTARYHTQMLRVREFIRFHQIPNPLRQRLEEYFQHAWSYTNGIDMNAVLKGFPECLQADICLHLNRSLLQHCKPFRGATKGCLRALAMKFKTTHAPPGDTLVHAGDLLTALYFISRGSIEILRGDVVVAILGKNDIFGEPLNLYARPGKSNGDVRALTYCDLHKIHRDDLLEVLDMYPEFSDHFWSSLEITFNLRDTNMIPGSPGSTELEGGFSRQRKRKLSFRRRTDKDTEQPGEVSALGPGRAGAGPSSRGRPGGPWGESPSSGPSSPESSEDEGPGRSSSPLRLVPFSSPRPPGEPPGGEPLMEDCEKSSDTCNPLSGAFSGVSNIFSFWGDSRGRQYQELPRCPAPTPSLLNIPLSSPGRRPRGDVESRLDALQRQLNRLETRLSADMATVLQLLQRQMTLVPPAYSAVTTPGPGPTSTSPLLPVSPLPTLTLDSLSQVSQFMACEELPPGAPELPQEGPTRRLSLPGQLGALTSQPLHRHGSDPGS

Structure (SMILES) | hERG current change (%, negative = inhibition) at 10uM [%]
CCOc1ccc(S(=O)(=O)NCc2ccccc2)cc1C(N)=O | 18.9
COC(=O)[C@]1(C)CCC[C@@]2(C)C3CC[C@@]4(C)C[C@]3(CCC21)CC(=O)N4Cc1ccc(OC)cc1 (stereo partly drawn) | 7.82
CC(=O)c1cccc(CN2CCC(CO)(CCCc3ccccc3)CC2)c1 | -63.9
CCCCOc1ccc(C2C(C(=O)c3cccs3)=C(O)C(=O)N2CCN2CCOCC2)cc1 (stereo not drawn) | 21.8
CN1CCN(C(=O)c2ccccc2-c2nc(-c3ccc(Cl)cc3)no2)CC1 | -65.6
CC(O)CNc1nc2c(c(=O)n(C)c(=O)n2C)n1C/C=C/c1ccccc1 (stereo not drawn) | -13.7
COc1ccc(COC(=O)c2cc([N+](=O)[O-])ccc2N2CCOCC2)cc1F | -62.5
CCS(=O)(=O)c1ccc(O)c(NC(=O)COc2ccc(OC)cc2)c1 | 1.82
Cc1cc(NC(=O)CCCC(=O)OCC(F)(F)C(F)F)cc(C)c1C(=O)O | 20.1
Cc1ccc(NC(=O)CSCC(=O)Nc2cc(Cl)ccc2N2CCN(C)CC2)cc1 | -53.1
CCOC(=O)c1ccc(NC(=O)CCc2nc(-c3ccc(C)cc3)no2)cc1 | 5.14
O=C(CN1CCN(Cc2ccc(F)cc2)CC1)NCCc1ccccc1 | -13.6
COc1ccc2cc(CN(CC3CCCO3)S(=O)(=O)c3ccccc3Cl)c(=O)[nH]c2c1 (stereo not drawn) | -36.7
Nc1ccccc1-[n+]1c(-c2ccccc2)cc(-c2ccccc2)cc1-c1ccccc1.[O-][Cl+3]([O-])([O-])[O-] | -50.9
COc1ccc(OC)c(NC(=S)N2CCN(C/C=C/c3ccccc3)CC2)c1 | -33
CCc1ccc2c(c1)C1(SC(NC(C)=O)=NN1C(C)=O)C(=O)N2CC (stereo not drawn) | -0.0665
C=C[C@@]12CN(C)[C@H]3[C@H]1[C@@]1(C(=O)Nc4ccccc41)C1CC2[C@@H]3CO1 | 13
Cc1ccc(NC(=O)CN(C)C(=O)CCC(=O)c2cccs2)cc1 | -16.2
CC1CCN(CCCCOc2ccc(C(C)(C)C)cc2)CC1.O=C(O)C(=O)O | -59.6
CCOc1ccc(CN2CCN(Cc3cccn3-c3ncccn3)CC2CCO)cc1 (stereo not drawn) | -78.3
Cc1cccc2cc(CN(Cc3cccnc3)C(=S)NCCCN(C)C)c(=O)[nH]c12 | 3.93
COc1cccc(C(=O)C2CN(C)CC2c2ccc(Cl)cc2)c1 (stereo not drawn) | -66.4
Cc1oc2ccccc2c1CNC(=O)N(C)C | 14.2

Structure (SMILES) | hERG current change (%, negative = inhibition) at 10uM [%]
Cn1c(O)c(C=Nc2ccccc2Sc2ccccc2)c(=O)n(C)c1=O | 16.4
O=S(=O)(NCc1ccccc1)c1ccc(-n2cccn2)cc1 | -16.6
CCCCN(C(=O)COc1ccc(C)cc1OC)c1c(N)n(CCC)c(=O)[nH]c1=O | 4.7
Cc1ccc2oc(=O)c3cc(C(=O)NCCCN4CCN(C)CC4)sc3c2c1 | -5.62
C=CCn1c(SCCN2CCOCC2)nc2c1c(=O)[nH]c(=O)n2C | 8.38
C=Cc1ccc(C(=O)N2CCCC(CCC(=O)N3CCN(c4ccccn4)CC3)C2)cc1 (stereo not drawn) | -4.57
CCCCCCc1cc2cc(C(=O)OCC)c(=O)oc2cc1O | 23.3
CN1CC=C(/C=C/c2ccc(-c3ccccc3)cc2)CC1.Cl | -50.1
CC1CCN(CC(O)COc2cccc(F)c2)CC1 (stereo not drawn) | -24.8
Cc1ccc(/C=C/c2nc3ccccc3s2)s1 | 3.83
CC1CCC/C=C/C2CC(O)CC2C(O)/C=C/C(=O)O1 (stereo not drawn) | -2.12
CCN1CCN(C(=O)C2CCN(S(=O)(=O)c3ccc4c(c3)NC(=O)C(C)S4)CC2)CC1 (stereo not drawn) | 14.1
Cc1ccc(C(=O)Nc2nnc(S(=O)(=O)N3CCN(c4ccc(F)cc4)CC3)s2)cc1 | 2.59
CC(C)(C)c1ccc(O)c(N)c1 | 8.01
Cc1occc1C(=O)Nc1ccc2c(c1)OCO2 | -7.71
O=C1c2ccccc2C(=O)N1CCSc1nc2ccccc2c(=O)n1CCCN1CCOCC1 | -15.1
CCOC(=O)N1CCN(C(=O)C(NS(=O)(=O)c2cccc3nsnc23)c2ccccc2)CC1 (stereo not drawn) | -47.1
O=C(CCC1CCCC1)NCCS(=O)(=O)N1CCN(c2ccccc2)CC1 | -12.9
COc1cccc(N2CCN(C(=O)c3cc4c(OC)c(OC)c(OC)cc4[nH]3)CC2)c1 | 9.11
COC(=O)Cn1nc(-c2ccccc2)c2cc(Cl)ccc21 | -0.627
COc1ccc(CCNC(=O)CSc2nnc3ccc(-c4ccccn4)nn23)cc1OC | 2.17
CCc1n[nH]c(=S)n1/N=C/c1c(C)nn(-c2ccccc2)c1Cl | 21.4
COC(=O)c1c(NC(=O)C(C)C)sc2c1C(C(=O)OC)CC2 (stereo not drawn) | 11.8

Structure (SMILES) | hERG current change (%, negative = inhibition) at 10uM [%]
Cc1cccc2c(CC(=O)Nc3ccccc3)noc12 | -0.38
CN(C)CCNc1ncnc2c1sc1nc(N3CCCC3)c3c(c12)CC(C)(C)OC3 | -20.4
Cc1cc(NC(=O)CCN2CCCCC2)ccc1Br | -72.8
Cc1ccsc1C(=O)NC1CCCN(Cc2ccc(Cl)cc2)C1 (stereo not drawn) | -56.2
CCN1CCCC1CNCc1cccc(OC)c1OCc1ccccc1F.Cl (stereo not drawn) | -54.4
Cc1cc(Nc2nn(C)c(N)c2C#N)ccc1F | -14.8
CCOc1ccc(Br)cc1S(=O)(=O)N1CCC(C(N)=O)CC1 | -8.56
Cc1ccn2c(CNC(C)c3cn(C)nc3C)c(C(=O)N3CCCCCC3)nc2c1 (stereo not drawn) | 0.193
COc1ccc(CCNC(=O)[C@@H](NC(=O)N2CCn3c2nc2ccccc23)C(C)C)cc1OC | -14.3
CCN(CC)CCCN(C(C)=O)c1nc(-c2cc(OC)ccc2OC)cs1.Cl | -65.8
Cc1cccc(NC(=O)COc2coc(CN3CCc4ccccc4C3)cc2=O)c1 | -8.19
Cc1ccc(NC(=O)COc2ccc(CCO)cc2-n2nc3ccccc3n2)cc1C | 6.89
CC1Sc2ccc(C(=O)NCc3cccc(C(F)(F)F)c3)cc2NC1=O (stereo not drawn) | -4.86
CC1CC(C)CN(CC(O)COCc2ccccc2)C1.Cl (stereo not drawn) | -7.79
CCn1cc(S(=O)(=O)Nc2nc3ccc(OC)cc3s2)cn1 | 19.7
CCOC(=O)CSc1nc2sc3c(c2c(=O)n1-c1ccc(OC)cc1)CCN(C)C3 | -5.76
O=C1C2CC=CCC2C(=O)N1CNc1ccccc1 (stereo not drawn) | 14.7
O=C(NC1CCSc2ccccc21)c1cc([N+](=O)[O-])ccc1N1CCOCC1 (stereo not drawn) | -57.8
Oc1ccccc1N1CCN(C(c2ccccc2)c2ccccc2)CC1 | 12.6
CC(=O)N1c2ccc(S(=O)(=O)N3CCCC3C(=O)Nc3cccc(F)c3)cc2CC1C (stereo not drawn) | -32.8
O=C(CN1c2ccccc2Sc2ccccc21)NNC(=O)Nc1cccc(Cl)c1 | 2.84
OCCN=C1CCCc2c1[nH]c1ccc(Br)cc21 | 6.45
Cn1c(SCC(=O)O)nnc1-c1ccc(NC(=O)c2ccc(Cl)c(Cl)c2)cc1 | 7

Structure (SMILES) | hERG current change (%, negative = inhibition) at 10uM [%]
Cc1cc(=O)oc2cc(OCC(=O)OCc3nnc(-c4ccccc4)o3)ccc12 | 14.3
CN(C(=O)c1ccccc1C(=O)OCC(=O)Nc1ccc(OC(F)F)cc1)c1ccccc1 | -54
COc1ccccc1OCCNCC(O)COc1cccc2[nH]c3ccccc3c12 (stereo not drawn) | -65.6
COc1cccc(NC(=O)Cc2ccc3ccccc3c2)c1 | -7.16
CCOc1ccccc1CNC(=O)c1ccc(Sc2ccc(Cl)cc2)c(NC(C)=O)c1 | -19.4
N#Cc1nc(-c2cccs2)oc1NCC1CCCO1 (stereo not drawn) | -10
COc1ccccc1N1CCN(CC(O)COc2ccc(S(=O)(=O)N3CCOCC3)cc2)CC1.Cl (stereo not drawn) | -4.3
COc1cccc(C=O)c1OCCN1C(=O)c2ccccc2C1=O | 4
COc1ccc(N2C(=O)CC(N3CCN(C4CCc5ccccc5C4)CC3)C2=O)cc1 (stereo not drawn) | -61.7
O=C(Nc1ccccc1N1CCOCC1)c1ccc(N2CCOCC2)c([N+](=O)[O-])c1 | -20.7
COc1cccc(C(c2sc3ncnn3c2O)N2CC(C)OC(C)C2)c1 (stereo not drawn) | 0.441
COc1ccc(/C=C2\Sc3ccc(C(=O)N4CCOCC4)cc3N(C)C2=O)cc1 | -15.3
COc1ccc(C(CNC(=O)c2cc3ccccc3o2)N2CCCC2)cc1 (stereo not drawn) | -38.6
COc1ccccc1CNC(=O)C(NC(=O)Nc1ccccc1)C(C)C (stereo not drawn) | 13
O=C(CN1CCCCCC1)Nc1ccc([N+](=O)[O-])cc1Br | 6.13
O=C(CN1CCN(c2ccc(Cl)cc2)CC1)Nc1cccc(F)c1 | -3.54
CCOc1cc(C=C(C(=O)OC)C(=O)OC)ccc1OCc1ccc([N+](=O)[O-])cc1 | 4.17
Cc1ccc2nc(-c3cccc(Br)c3)cc(C(=O)NC3CC3)c2c1 | 13.7
O=C(CN1C(=O)c2ccccc2C1=O)Nc1cccc(S(=O)(=O)Nc2ccccc2Cl)c1 | 19.9
CCOc1ccccc1NC(=O)C(OC(=O)C1CC1)c1ccccc1 (stereo not drawn) | -10.3
Cc1nnc(C)c2c(C)n(-c3ccc(Cl)c(N)c3)c(C)c12 | -45
